Here are results for six compounds from PubChem BioAssay (EPA / NIEHS).

Active and inactive are the calls of the source. The calls were made as follows: active = hit-call score of the fitted dose curve at least 0.9, where 1 is the maximum; inactive = score below 0.9.

Settings in all cases: mRNA level, 48 h; actives raise or lower the signal
Read-out in assay [1]: Early growth response protein 1 (EGR1) transcription factor, EGR1 (gene 1958)
The assay can be described thus: LTEA_HepaRG_EGR1: Life Technologies and Expression Analysis (LTEA) Assay for Early growth response protein 1 (EGR1) transcription factor using HepaRG (AID 2283490). An outline of the steps: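 Differentiated HepaRG cells in serum-free induction medium exposed 48 hours, duplicate, to 8 half-log concentrations up to 100 uM in 0.5% DMSO. EGR1 mRNA measured by TaqMan qRT-PCR, normalized to ACTB, GAPDH, POLR2A; bidirectional fit versus DMSO.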

Read-out in assay [2]: Ezrin (EZR), EZR (gene 7430)
The assay can be described thus: LTEA_HepaRG_EZR: Life Technologies and Expression Analysis (LTEA) Assay for Ezrin (EZR) using HepaRG (AID 2283491). An outline of the steps: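 Differentiated human HepaRG cells, 48 h after plating, were exposed in serum-free induction medium for 48 hours to eight half-log concentrations up to 100 uM in 0.5% DMSO. EZR mRNA was measured by TaqMan qRT-PCR, normalized to ACTB, GAPDH and POLR2A, and fitted bidirectionally against DMSO.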

Read-out in assay [3]: Cytochrome P450 3A7 (Homo sapiens) (UniProt P24462)
The assay can be described thus: LTEA_HepaRG_CYP3A7: Life Technologies and Expression Analysis (LTEA) Assay for CYP3A7 using HepaRG (AID 2283492). An outline of the steps:
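CYP3A7 transcript measured by qRT-PCR (ACTB, GAPDH, POLR2A normalization) after 48 h chemical exposure of HepaRG cells in duplicate. Eight half-log concentrations, maximum 100 uM, 0.5% DMSO vehicle; bidirectional curve fitting against DMSO baseline.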

Read-out in a further assay: CYP3A5 (gene 1577)
The assay can be described thus: LTEA_HepaRG_CYP3A5: Life Technologies and Expression Analysis (LTEA) Assay for CYP3A5 using HepaRG (AID 2283493). An outline of the steps:
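HepaRG cells, plated 48 h then in serum-free induction medium, dosed in duplicate for 48 h with eight half-log concentrations up to 100 uM in 0.5% DMSO. Gene mRNA by Fluidigm TaqMan qRT-PCR, normalized to ACTB, GAPDH, POLR2A.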

Read-out in assay [4]: Fatty Acid-Binding Protein 1 (FABP1), FABP1 (gene 2168)
The assay can be described thus: LTEA_HepaRG_FABP1: Life Technologies and Expression Analysis (LTEA) Assay for Fatty Acid-Binding Protein 1 (FABP1) using HepaRG (AID 2283494). An outline of the steps:
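Differentiated human HepaRG cells exposed 48 h in serum-free induction medium to eight half-log concentrations up to 100 uM (0.5% DMSO), duplicate. FABP1 mRNA by qRT-PCR, normalised to ACTB, GAPDH, POLR2A; bidirectional fitting against DMSO.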

Read-out in assay [5]: Cytochrome P450 4A22 (Homo sapiens) (UniProt Q5TCH4)
The assay can be described thus: LTEA_HepaRG_CYP4A22: Life Technologies and Expression Analysis (LTEA) Assay for Cytochrome P450 4A22 (CYP4A22) using HepaRG (AID 2283495). An outline of the steps:
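Gene expression measured by qRT-PCR against three housekeeping genes (ACTB, GAPDH, POLR2A), with gain or loss fitted relative to 0.5% DMSO vehicle. HepaRG cultures received 48 h chemical treatment, top concentration 100 uM, half-log steps, duplicate wells.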

Read-out in assay [6]: Glutamate-cysteine ligase catalytic (GCLC), GCLC (gene 2729)
The assay can be described thus: LTEA_HepaRG_GCLC: Life Technologies and Expression Analysis (LTEA) Assay for Glutamate-cysteine ligase catalytic (GCLC) using HepaRG (AID 2283498). An outline of the steps:
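Differentiated HepaRG cells exposed 48 h in serum-free induction medium, eight-point half-log series topping at 100 uM in 0.5% DMSO, duplicates. GCLC mRNA by qRT-PCR normalized to ACTB, GAPDH and POLR2A, fitted bidirectionally versus DMSO.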

Read-out in assay [7]: growth arrest and DNA damage 45 (GADD45G), GADD45G (gene 10912)
Description: LTEA_HepaRG_GADD45G: Life Technologies and Expression Analysis (LTEA) Assay for growth arrest and DNA damage 45 (GADD45G) using HepaRG (AID 2283499). An outline of the steps:
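GADD45G transcript level by qRT-PCR (housekeeping-normalized: ACTB, GAPDH, POLR2A) after 48 h chemical treatment of a single HepaRG lot in serum-free induction medium; eight-point half-log series up to 100 uM in 0.5% DMSO, duplicates, up- or down-regulation scored.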

Read-out in assay [8]: Glutamate-cysteine ligase regulatory (GCLM), GCLM (gene 2730)
The assay can be described thus: LTEA_HepaRG_GCLM: Life Technologies and Expression Analysis (LTEA) Assay for Glutamate-cysteine ligase regulatory (GCLM) using HepaRG (AID 2283500). An outline of the steps:
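Differentiated HepaRG cells exposed 48 h in serum-free induction medium to eight half-log concentrations up to 100 uM (0.5% DMSO). GCLM mRNA by TaqMan qRT-PCR, normalized to ACTB, GAPDH and POLR2A; bidirectional fit versus DMSO.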

Read-out in assay [9]: Heat shock 70 kDa protein 1 (HSPA1A), gene 3303
The assay can be described thus: LTEA_HepaRG_HSPA1A: Life Technologies and Expression Analysis (LTEA) Assay for Heat shock 70 kDa protein 1 (HSPA1A) using HepaRG (AID 2283502). An outline of the steps:
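Human HepaRG cells in serum-free induction medium were exposed in duplicate for 48 h to 8 half-log concentrations, highest 100 uM, in 0.5% DMSO. HSPA1A mRNA read by TaqMan qRT-PCR, normalized to ACTB, GAPDH, POLR2A, fitted bidirectionally against DMSO.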

Read-out in assay [10]: Hypoxia-inducible factor 1-alpha (Homo sapiens) (UniProt Q16665)
The assay can be described thus: LTEA_HepaRG_HIF1A: Life Technologies and Expression Analysis (LTEA) Assay for Hypoxia-inducible factor 1 (HIF1A) Trancription factor using HepaRG (AID 2283503). An outline of the steps: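 Differentiated HepaRG cells in serum-free induction medium exposed 48 h, in duplicate, to 8-point half-log series from 100 uM in 0.5% DMSO. HIF1A mRNA measured by TaqMan qRT-PCR, normalized to ACTB/GAPDH/POLR2A, fitted bidirectionally versus DMSO.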

Read-out in assay [11]: 3-Hydroxy-3-Methylglutaryl-CoA Synthase 2 (HMGCS2), HMGCS2 (gene 3158)
Description: LTEA_HepaRG_HMGCS2: Life Technologies and Expression Analysis (LTEA) Assay for 3-Hydroxy-3-Methylglutaryl-CoA Synthase 2 (HMGCS2) using HepaRG (AID 2283504). An outline of the steps: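 Readout is HMGCS2 transcript by qRT-PCR, housekeeping-normalised (ACTB/GAPDH/POLR2A) and fitted bidirectionally against 0.5% DMSO. Differentiated HepaRG cells received chemicals 48 h, duplicate wells, eight half-log concentrations topping at 100 uM.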

Read-out in another assay: HGF (gene 3082)
The assay can be described thus: LTEA_HepaRG_HGF: Life Technologies and Expression Analysis (LTEA) Assay for Hepatocyte Growth Facto (HGF) using HepaRG (AID 2283505). An outline of the steps: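 HGF transcript was quantified by TaqMan qRT-PCR against three housekeeping genes after 48 h treatment of HepaRG cells. Exposure ran in duplicate over eight half-log steps topping at 100 uM in 0.5% DMSO vehicle.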

Read-out in assay [12]: Insulin Like Growth Factor 1 (IGF1), IGF1 (gene 3479)
Description: LTEA_HepaRG_IGF1: Life Technologies and Expression Analysis (LTEA) Assay for Insulin Like Growth Factor 1 (IGF1) using HepaRG (AID 2283506). An outline of the steps:
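Differentiated HepaRG cells in serum-free induction medium, exposed 48 h in duplicate to 8 half-log concentrations up to 100 uM in 0.5% DMSO. IGF1 mRNA by Fluidigm qRT-PCR, normalised to ACTB, GAPDH and POLR2A.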

Read-out in assay [13]: Intercellular Adhesion Molecule 1 (ICAM1), ICAM1 (gene 3383)
Description: LTEA_HepaRG_ICAM1: Life Technologies and Expression Analysis (LTEA) Assay for Intercellular Adhesion Molecule 1 (ICAM1) using HepaRG (AID 2283507). An outline of the steps:
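ICAM1 transcript levels measured by qRT-PCR, normalized to three housekeeping genes (ACTB, GAPDH, POLR2A), after 48 h chemical exposure of HepaRG cells. Duplicate eight-point half-log series from 100 uM in 0.5% DMSO; gain or loss fitted against vehicle.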

Read-out in assay [14]: Insulin-like growth factor-binding protein 1 (IGFBP1), IGFBP1 (gene 3484)
Description: LTEA_HepaRG_IGFBP1: Life Technologies and Expression Analysis (LTEA) Assay for Insulin-like growth factor-binding protein 1 (IGFBP1) using HepaRG (AID 2283508). An outline of the steps:
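Read-out is qRT-PCR transcript level normalized to three housekeeping genes, fitted in both directions against 0.5% DMSO. Differentiated HepaRG cells received eight half-log concentrations (top 100 uM) in duplicate for 48 h in serum-free induction medium.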

Read-out in assay [15]: Interleukin 6 (IL6), IL6 (gene 3569)
The assay can be described thus: LTEA_HepaRG_IL6: Life Technologies and Expression Analysis (LTEA) Assay for Interleukin 6 (IL6) using HepaRG (AID 2283509). An outline of the steps: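 HepaRG cells exposed in duplicate for 48 h to eight half-log concentrations, top 100 uM, in 0.5% DMSO serum-free induction medium. mRNA measured by qRT-PCR, normalized to ACTB, GAPDH and POLR2A. Bidirectional fit versus DMSO.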

Read-out in assay [16]: Glutathione S-Transferase (GSTA2), GSTA2 (gene 2939)
Description: LTEA_HepaRG_GSTA2: Life Technologies and Expression Analysis (LTEA) Assay for Glutathione S-Transferase (GSTA2) using HepaRG (AID 2283497). An outline of the steps: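 Differentiated human HepaRG cells were exposed in duplicate for 48 h in serum-free induction medium, 8 points from 100 uM top in half-log steps, 0.5% DMSO. GSTA2 mRNA was measured by TaqMan qRT-PCR, normalized to ACTB, GAPDH and POLR2A; bidirectional fit versus DMSO.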

Read-out in assay [17]: Glutathione S-transferase M3 (GSTM3), GSTM3 (gene 2947)
The assay can be described thus: LTEA_HepaRG_GSTM3: Life Technologies and Expression Analysis (LTEA) Assay for Glutathione S-transferase M3 (GSTM3) using HepaRG (AID 2283501). An outline of the steps: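 GSTM3 transcript levels came from Fluidigm TaqMan qRT-PCR normalized to three housekeeping genes, fitted in both directions against DMSO. HepaRG cultures received chemicals for 48 h in serum-free induction medium (0.5% DMSO), 8 half-log concentrations up to 100 uM, duplicate.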

Hypoxia-inducible factor 1-alpha (Homo sapiens), sequence (Q16665 whole entry, looked up): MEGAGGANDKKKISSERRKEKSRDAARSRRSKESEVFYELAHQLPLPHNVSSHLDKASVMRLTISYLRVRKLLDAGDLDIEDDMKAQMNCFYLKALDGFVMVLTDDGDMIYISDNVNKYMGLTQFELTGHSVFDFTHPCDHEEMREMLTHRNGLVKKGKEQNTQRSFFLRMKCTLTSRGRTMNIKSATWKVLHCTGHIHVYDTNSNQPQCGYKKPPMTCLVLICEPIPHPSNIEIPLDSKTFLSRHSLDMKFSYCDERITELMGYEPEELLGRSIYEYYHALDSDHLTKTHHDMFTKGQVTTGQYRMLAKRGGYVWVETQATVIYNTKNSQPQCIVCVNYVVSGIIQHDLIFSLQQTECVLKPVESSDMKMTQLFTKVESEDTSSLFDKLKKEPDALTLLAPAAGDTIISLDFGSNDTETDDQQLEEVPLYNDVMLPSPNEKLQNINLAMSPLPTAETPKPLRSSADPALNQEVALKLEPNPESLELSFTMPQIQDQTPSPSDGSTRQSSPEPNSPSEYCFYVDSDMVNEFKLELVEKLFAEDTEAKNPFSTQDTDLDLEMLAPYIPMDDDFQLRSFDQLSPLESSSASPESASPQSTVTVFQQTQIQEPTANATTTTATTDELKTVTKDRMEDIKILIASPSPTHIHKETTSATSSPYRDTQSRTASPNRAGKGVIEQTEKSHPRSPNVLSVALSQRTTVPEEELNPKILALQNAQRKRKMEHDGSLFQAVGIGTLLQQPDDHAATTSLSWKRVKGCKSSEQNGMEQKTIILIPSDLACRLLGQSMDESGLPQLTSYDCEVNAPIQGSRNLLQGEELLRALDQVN
Cytochrome P450 3A7 (Homo sapiens), sequence (P24462 whole entry, looked up): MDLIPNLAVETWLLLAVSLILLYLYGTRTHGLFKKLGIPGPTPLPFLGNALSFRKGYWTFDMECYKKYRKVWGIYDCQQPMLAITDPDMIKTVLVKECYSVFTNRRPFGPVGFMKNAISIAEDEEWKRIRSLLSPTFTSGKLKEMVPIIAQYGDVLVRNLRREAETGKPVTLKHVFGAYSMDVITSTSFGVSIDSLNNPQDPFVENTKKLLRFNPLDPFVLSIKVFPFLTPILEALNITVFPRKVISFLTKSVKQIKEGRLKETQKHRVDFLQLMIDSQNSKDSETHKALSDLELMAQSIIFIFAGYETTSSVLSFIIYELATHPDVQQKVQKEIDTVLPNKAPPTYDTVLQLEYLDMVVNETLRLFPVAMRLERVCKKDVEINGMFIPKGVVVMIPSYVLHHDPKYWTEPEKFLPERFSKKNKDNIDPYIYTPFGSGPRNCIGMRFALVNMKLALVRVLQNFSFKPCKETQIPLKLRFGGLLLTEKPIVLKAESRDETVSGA

Consider `c1ccc2ccccc2c1`, for which the outcome (in [1]; in assay [2]; in assay [3]; with CYP3A5 (gene 1577); in [4]; in assay [5]) was inactive. Also, the outcome in assay [6], in assay [7], in assay [8], in assay [9], in assay [10] and in assay [11] was inactive. The compound was called inactive (in the assay with HGF (gene 3082); in assay [12]; in assay [13]; in assay [14]; in assay [15]).
For the compound `O=c1ccc2ccccc2o1`, the compound was called inactive (in assay [1]; in [2]; in assay [3]; with CYP3A5 (gene 1577); in assay [5]; in assay [16]). Besides, the compound was classed as inactive in assay [6], in [7], in assay [8], in [9], in assay [10] and in assay [11]. In addition, the outcome (with HGF (gene 3082); in [12]; in assay [13]; in assay [14]; in assay [15]) was inactive. For the same compound, in assay [4], the AC50 – broadly, the midpoint of the concentration-response curve, whichever way the signal moves – is 36.8 µM (active).
For the compound `Cc1oc2c(NC(=O)c3c(Cl)cccc3Cl)cccc2c1C(C)(C)O`, the compound was called inactive (in [2]; with CYP3A5 (gene 1577); in [7]; in assay [10]). Besides, the AC50 in [3] was 31.6 µM (active); in [4] it was 62.1 µM (active); in assay [5], 31.5 µM (active); in assay [16], 38.2 µM (active); in [6], 68.7 µM (active); in [8], 50 µM (active). The AC50 in assay [17] is 34.4 µM (active); in assay [9], 79.6 µM (active); in assay [11], 52.8 µM (active); with HGF (gene 3082), 85.7 µM (active); in assay [12], 28.6 µM (active); in [13], 50 µM (active). For the same compound, the AC50 in assay [14] was 37.8 µM (active); in assay [15] it was 66.2 µM (active).
For the compound `CN1C(=O)CC[C@H]1c1cccnc1`, the compound was classed as inactive (in [1]; in assay [2]; in assay [3]; in the assay with CYP3A5 (gene 1577); in assay [4]; in [5]). Moreover, the call in [16], in assay [6], in assay [7], in [8], in [9] and in [11] was inactive. The outcome in assay [12], in [13], in assay [14] and in assay [15] was inactive.
Regarding `Oc1ccc2ccccc2c1`, the call (in [1]; in assay [2]; in [3]; in the assay with CYP3A5 (gene 1577); in [4]; in [5]) was inactive. For the same compound, the outcome in assay [6], in assay [7], in assay [8], in assay [9], in assay [10] and in assay [11] was inactive. For the same compound, the result in assay [12], in [13], in [14] and in assay [15] was inactive.
On to `CCCCCc1ccc(N)cc1`, for which the compound was called inactive (in assay [1]; in assay [2]; in assay [3]; in the assay with CYP3A5 (gene 1577); in assay [4]; in assay [5]). The outcome in [6], in assay [7], in [8], in [17], in assay [9] and in [10] was inactive. In addition, the compound was classed as inactive (in assay [11]; with HGF (gene 3082); in assay [12]; in assay [13]; in [14]; in assay [15]).
